# Shown is part of a subset that was picked to be rich in the strongest signals.
# B1: PX14343B-bfa-546-20-546 (Bacteroides fragilis) (protein)
# chain: CDLERYPLTDLSEETFWNSESNAELALTSLYRGSLTDGVEYNPSDWWSYHGMIMMEHLSDNAFDRRGENNPFFKISSGNLTADNAFIKRYWETSYKRIGYCNRFLVGIQNSSESEKKTRMIAEARFLRATQYFYLASYFKNVPLVENVLTGEEANNVTKTSQADILKWCVTEFTAAAADLPRFSAIPAGEAGRACKQAALAFLGRTCMLQKDWKSGAKAFHDIMELGDNAINANYQELFYPSTGTSNKENIFYIQYLENYLGTGLPQHALSAKDGGWSLVNPAADLYESYEFKDGTPFSYDDPRYDPSNLGKDRDPRLDYTIYYNGAIFMGTEYKMSPDYSAAKKEKLDYTSEASRTGFMMRKYFEESTPINDVQSANGLTPVIRYAEVLLGYLECLVEDNQTITQGILDETINAVRGRASVNMPPVTEVTPAKLREIVRHERRIELAMEGIRYWDIMRWGIAHEVLSQKIWGAPYPGSTQYATTTKEVDPTGNYRWYVGKRAFRNPTDYTWPIPQSEQNINPNLRD
# Columns and labels:
# Test in all cases: glycan array binding signal (z-score within array); higher = stronger binding
# Details in all cases: glycan notation: IUPAC condensed, linker removed
# [1] = biological target: Fuc(a1-2)Gal(b1-3)GalNAc(b1-3)Gal
# In short: (§1)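 Glycan array data were curated from 3228 arrays in the Consortium for Functional Glycomics database and kept only where the protein sequence was available. Glycan names were converted to IUPAC-condensed notation, and columns mapping to the same glycan were averaged. The binding signal is a within-array Z-score, averaged across arrays of the same protein sequence at different concentrations or buffers and across linkers. Negative Z-scores can be read as non-binding.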
# [2] = biological target: Fuc(a1-2)Gal(b1-3)GlcNAc(b1-3)[Fuc(a1-2)Gal(b1-3)GlcNAc(b1-6)]GalNAc
# In short: as §1
# [3] = biological target: Fuc(a1-2)Gal3S(b1-4)GlcNAc
# In short: as §1
# [4] = biological target: Fuc(a1-2)Gal6S(b1-3)GlcNAc
# In short: as §1
# [5] = biological target: Fuc(a1-2)Gal6S(b1-3)GlcNAc6S
# In short: as §1
# [6] = biological target: Fuc(a1-2)Gal6S(b1-4)Glc6S
# In short: as §1
# [7] = biological target: Fuc(a1-2)[Gal(a1-3)]Gal(b1-4)GlcNAc
# In short: as §1
# [8] = biological target: Fuc(a1-2)[Gal(a1-3)]Gal(b1-4)[Fuc(a1-3)]Glc
# In short: as §1
# [9] = biological target: Fuc(a1-2)[GalNAc(a1-3)]Gal(b1-4)GlcNAc(b1-3)Gal(b1-4)GlcNAc
# In short: as §1
# [10] = biological target: Fuc(a1-2)[GalNAc(a1-4)]Gal(b1-4)GlcNAc
# In short: as §1
# [11] = biological target: Fuc(a1-3)[Gal(b1-4)]GlcNAc6S
# In short: as §1
# [12] = biological target: Gal(a1-3)Gal(b1-4)GlcNAc
# In short: as §1
# [13] = biological target: Gal(b1-3)Gal(b1-4)GlcNAc
# In short: as §1
# [14] = biological target: Gal(b1-3)GalNAc(a1-3)[Fuc(a1-2)]Gal(b1-4)Glc
# In short: as §1
# [15] = biological target: Gal(b1-3)GlcNAc(b1-2)[Gal(b1-3)GlcNAc(b1-6)]Man(a1-6)[Gal(b1-3)GlcNAc(b1-2)Man(a1-3)]Man(b1-4)GlcNAc(b1-4)GlcNAc
# In short: as §1
# [16] = biological target: Gal(b1-3)GlcNAc(b1-3)Gal(b1-4)GlcNAc(b1-3)Gal(b1-4)GlcNAc(b1-2)[Gal(b1-3)GlcNAc(b1-3)Gal(b1-4)GlcNAc(b1-3)Gal(b1-4)GlcNAc(b1-6)]Man(a1-6)[Gal(b1-3)GlcNAc(b1-3)Gal(b1-4)GlcNAc(b1-3)Gal(b1-4)GlcNAc(b1-2)Man(a1-3)]Man(b1-4)GlcNAc(b1-4)[Fuc(a1-6)]GlcNAc
# In short: as §1
# [17] = biological target: Gal(b1-3)GlcNAc(b1-3)GalNAc
# In short: as §1
# [18] = biological target: Gal(b1-4)GlcNAc
# In short: as §1
# [19] = biological target: Gal(b1-4)GlcNAc(b1-3)Gal(b1-4)GlcNAc
# In short: as §1
# [20] = biological target: Gal(b1-4)GlcNAc(b1-3)Gal(b1-4)GlcNAc(b1-3)Gal(b1-4)GlcNAc
# In short: as §1
# [21] = biological target: Gal(b1-4)GlcNAc(b1-3)[Gal(b1-4)GlcNAc(b1-6)]Gal(b1-4)GlcNAc
# In short: as §1
# [22] = biological target: Gal6S(b1-3)GlcNAc
# In short: as §1
# [23] = biological target: Gal6S(b1-3)GlcNAc6S
# In short: as §1
# [24] = biological target: Gal6S(b1-4)Glc
# In short: as §1
# [25] = biological target: Gal6S(b1-4)Glc6S
# In short: as §1
# [26] = biological target: Gal6S(b1-4)GlcNAc
# In short: as §1
# [27] = biological target: Gal6S(b1-4)GlcNAc6S
# In short: as §1
# [28] = biological target: GalNAc(b1-3)Gal
# In short: as §1
# [29] = biological target: GalNAc3S(b1-4)[Fuc(a1-3)]GlcNAc
# In short: as §1
# [30] = biological target: GalNAc6S(b1-4)GlcNAc
# In short: as §1
# [31] = biological target: GlcNAc(b1-2)[GlcNAc(b1-4)]Man(a1-3)[GlcNAc(b1-4)][GlcNAc(b1-2)Man(a1-6)]Man(b1-4)GlcNAc(b1-4)GlcNAc
# In short: as §1
# [32] = biological target: GlcNAc(b1-3)Gal(b1-4)Glc
# In short: as §1
# [33] = biological target: Kdn(a2-3)Gal(b1-4)GlcNAc
# In short: as §1
# [34] = biological target: Man(a1-3)[Man(a1-6)]Man(a1-6)[Man(a1-3)]Man(b1-4)GlcNAc(b1-4)GlcNAc
# In short: as §1
# [35] = biological target: Neu5Ac(a2-3)Gal(b1-4)GlcNAc
# In short: as §1
# [36] = biological target: Neu5Ac(a2-6)Gal(b1-4)Glc
# In short: as §1
# [37] = biological target: Neu5Ac(a2-6)Gal(b1-4)GlcNAc(b1-2)Man(a1-3)[Neu5Ac(a2-3)Gal(b1-4)GlcNAc(b1-2)Man(a1-6)]Man(b1-4)GlcNAc(b1-4)GlcNAc
# In short: as §1
# [38] = biological target: Neu5Ac(a2-6)Gal(b1-4)GlcNAc(b1-2)Man(a1-6)Man(b1-4)GlcNAc(b1-4)GlcNAc
# In short: as §1
# [39] = biological target: Neu5Ac(a2-6)Gal(b1-4)GlcNAc(b1-6)GalNAc
# In short: as §1
# [40] = biological target: Neu5Ac(a2-8)Neu5Ac(a2-3)Gal(b1-3)GalNAc(b1-4)[Neu5Ac(a2-3)]Gal(b1-4)Glc
# In short: as §1
# [41] = biological target: Neu5Ac(a2-8)Neu5Ac(a2-3)Gal(b1-3)GalNAc(b1-4)[Neu5Ac(a2-8)Neu5Ac(a2-3)]Gal(b1-4)Glc
# In short: as §1
# [42] = biological target: Neu5Ac(a2-8)Neu5Ac(a2-3)[GalNAc(b1-4)]Gal(b1-4)Glc
# In short: as §1
# [43] = biological target: Neu5Gc(a2-3)Gal(b1-4)GlcNAc
# In short: as §1
# [44] = biological target: Neu5Gc(a2-3)Gal(b1-4)GlcNAc(b1-3)Gal(b1-4)GlcNAc(b1-2)Man(a1-3)[Neu5Gc(a2-3)Gal(b1-4)GlcNAc(b1-3)Gal(b1-4)GlcNAc(b1-2)Man(a1-6)]Man(b1-4)GlcNAc(b1-4)GlcNAc
# In short: as §1
# [45] = biological target: Neu5Gc(a2-3)Gal(b1-4)[Fuc(a1-3)]GlcNAc
# In short: as §1
binder,measurement,setting,value
B1,glycan array binding signal (z-score),[1],-0.117
same,glycan array binding signal (z-score),[2],-0.126
same,glycan array binding signal (z-score),[3],4.47
same,glycan array binding signal (z-score),[4],2.42
same,glycan array binding signal (z-score),[5],6.35
same,glycan array binding signal (z-score),[6],0.709
same,glycan array binding signal (z-score),[7],-0.126
same,glycan array binding signal (z-score),[8],-0.124
same,glycan array binding signal (z-score),[9],-0.126
same,glycan array binding signal (z-score),[10],-0.115
same,glycan array binding signal (z-score),[11],-0.129
same,glycan array binding signal (z-score),[12],-0.122
same,glycan array binding signal (z-score),[13],-0.113
same,glycan array binding signal (z-score),[14],-0.122
same,glycan array binding signal (z-score),[15],-0.117
same,glycan array binding signal (z-score),[16],-0.113
same,glycan array binding signal (z-score),[17],-0.12
same,glycan array binding signal (z-score),[18],-0.128
same,glycan array binding signal (z-score),[19],-0.132
same,glycan array binding signal (z-score),[20],-0.113
same,glycan array binding signal (z-score),[21],-0.123
same,glycan array binding signal (z-score),[22],9.99
same,glycan array binding signal (z-score),[23],6.09
same,glycan array binding signal (z-score),[24],1.73
same,glycan array binding signal (z-score),[25],3.07
same,glycan array binding signal (z-score),[26],9.6
same,glycan array binding signal (z-score),[27],13.3
same,glycan array binding signal (z-score),[28],-0.123
same,glycan array binding signal (z-score),[29],-0.136
same,glycan array binding signal (z-score),[30],10.1
same,glycan array binding signal (z-score),[31],-0.124
same,glycan array binding signal (z-score),[32],-0.13
same,glycan array binding signal (z-score),[33],-0.123
same,glycan array binding signal (z-score),[34],-0.104
same,glycan array binding signal (z-score),[35],-0.121
same,glycan array binding signal (z-score),[36],-0.122
same,glycan array binding signal (z-score),[37],-0.127
same,glycan array binding signal (z-score),[38],-0.119
same,glycan array binding signal (z-score),[39],-0.123
same,glycan array binding signal (z-score),[40],-0.129
same,glycan array binding signal (z-score),[41],-0.12
same,glycan array binding signal (z-score),[42],-0.131
same,glycan array binding signal (z-score),[43],-0.122
same,glycan array binding signal (z-score),[44],-0.129
same,glycan array binding signal (z-score),[45],-0.113

# Source: the supplement of paper PMC8728848
